# Reference: PubChem BioAssay AID504397 (Broad Institute, 2011)
# Results with a measured potency or affinity are listed apart. Activity calls are given as the source filed them. The rule behind the calls is not given here.
# Assay: toxicity toward cultured mammalian cells – cell-based, plate reader, cherry-pick samples, cytotoxicity control, dose response (AID 504397)
compound,measurement,value
CCOC(=O)[C@@H]1[C@H]2COc3ccc(Br)cc3[C@@H]2N2C(=O)N(c3cccc(C)c3)C(=O)[C@]12C,outcome,inactive
